In PubChem BioAssay AID1986 (Sanford-Burnham Center for Chemical Genomics, 2009):
The campaign covered roughly 290,000 compounds. About 890 (0.31%) were called active. Cut-off read from the data, not from the text of the source: active = inhibition mostly above about 52% (no sharp cut-off); inactive = mostly below about 76%. This excerpt belongs to a sample that is enriched for actives.

Assay: cell-free HIV fusion peptide-binding blockers – biochemical, uHTS, fluorescence dequenching, primary screen (AID 1986)
Conditions: 30 min, stronger effect = higher value
[1] = measured here: repeat confirmation average inhibition, at 18.6 µM

| Compound | inhibition (at 20 µM) | inhibition [1] [%] |
| --- | --- | --- |
| NCCCC(=O)OC1N=C(c2ccccc2Cl)c2cc(Br)ccc2NC1=O (stereo not drawn) | -0.8% (inactive) |  |
| Cc1ccc(-n2c(O)c(C=Nc3ccc(Br)cn3)c(=O)[nH]c2=O)cc1 | 124% (active) |  |
| Cc1cc(N2CCCCC2)ccc1C=C1C(=O)N(C)C(=S)N(C)C1=O | 17.8% (inactive) |  |
| O=c1[nH]c(=O)n(-c2ccccc2)c(O)c1/C=C/C=Nc1ccccc1 | 147% (inactive) |  |
| Cc1cccc(OCC(=O)N2CCN(Cc3ccc([N+](=O)[O-])cc3)CC2)c1 | -1.3% (inactive) |  |
| CCc1ccc(N2C(=O)NC(=O)/C(=C/c3cccn3CCOc3ccc(C(C)CC)cc3)C2=O)cc1 (stereo not drawn) | 53.2% (active) |  |
| CCN1C(=O)C(=Cc2ccc(N3CCOCC3)o2)C(=O)N(CC)C1=S | 136% (inactive) |  |
| O=c1c(C=Nc2cccnc2Cl)c(O)n(CCCCl)c(=O)n1C1CCCCC1 | 71% (active) |  |
| Cc1ccc(-n2c(O)c(/C=N/c3ncc(Br)cc3Br)c(=O)[nH]c2=O)cc1 | 64% (inactive) | 2.3 |
| Cc1cccc(N2C(=O)/C(=C/c3ccc(N4CCN(C)CC4)o3)C(=O)NC2=S)c1C | 13.2% (inactive) |  |
| O=C(/C=C/c1c[nH]c2ccccc12)c1c(O)n(CCc2ccccc2)c(=O)[nH]c1=O | 148% (inactive) |  |
| CNc1ccc2nc3ccccc3[n+](C)c2c1 | 20.9% (inactive) |  |
| C[C@]12CCC3C(CCC4=C/C(=N/OCC(=O)NC(CCC(=O)O)C(=O)O)CC[C@@]43C)C1CCC2O (stereo partly drawn) | 3.9% (inactive) |  |
| C=CCn1c(=O)c(C=Nc2cccnc2Cl)c(O)n(CCCC)c1=O | 119% (inactive) | 1.7 |
| CCC(C)c1ccc(N2C(=O)NC(=O)/C(=C/c3cccn3CCOc3ccc(C)cc3)C2=O)cc1 (stereo not drawn) | 65.8% (active) | 70.7 |
| CCCCn1c(O)c(C(=O)/C=C/c2c[nH]c3ccccc23)c(=O)[nH]c1=O | 97.6% (active) |  |
| Cc1ccc(-n2c(O)c(/C=C/C=Nc3ccccc3)c(=O)[nH]c2=O)cc1 | 74.3% (active) |  |
| CCCCn1c(=O)c(C=Nc2cccnc2Cl)c(O)n(CCCCl)c1=O | 37.8% (inactive) |  |
| CCC(=O)N1CC(=O)Nc2ccc(Cl)cc2C1c1ccc(F)cc1 (stereo not drawn) | -1.6% (inactive) |  |
| CCOC(=O)N(CC)c1ccc(C(O)(C(=O)OC)C(F)(F)F)cc1 (stereo not drawn) | 1.2% (inactive) |  |
| Cn1c(O)c(/C=C/C=Nc2ccccc2)c(=O)n(C)c1=O | 52.8% (inactive) | 27.8 |

| Compound | inhibition (at 20 µM) | inhibition [1] [%] |
| --- | --- | --- |
| Cc1cccc(-n2c(O)c(C=Nc3ccc(Br)cn3)c(=O)[nH]c2=O)c1 | 144% (inactive) |  |
| Cn1c(O)c(C=Nc2ccccc2)c(=O)n(C)c1=O | 1.3% (inactive) |  |
| CC(=NCC1CCCO1)c1c(O)n(C)c(=O)n(C)c1=O (stereo not drawn) | -2.1% (inactive) |  |
| O=c1c2ccccc2[nH]c(=S)n1-c1ccc(Br)cc1 | -0.2% (inactive) |  |
| O=C(CCc1nnc2ccc(NCc3ccccc3Cl)nn12)N1CCC2(CC1)OCCO2 | 1% (inactive) |  |
| CCCOP(=O)(OCCC)C(NC(=O)c1cc(OC)c(OC)c(OC)c1)c1ccccc1 (stereo not drawn) | -1.1% (inactive) |  |
| CCCCn1c(=O)c(C(=O)NCc2ccco2)c(O)c2ccccc21 | 4.7% (inactive) |  |
| CN1C(=O)C(=Cc2ccc(N3CCCCCC3)o2)C(=O)N(C)C1=S | 149% (inactive) |  |
| O=c1[nH]c(O)c(N=Nc2ccc(SC(F)F)cc2)c(=O)[nH]1 | 3.1% (inactive) |  |
| Clc1cccc(N2CCNCC2)n1 | 0.9% (inactive) |  |
| CN1C(=O)C(=Cc2ccc(N3CCCCC3)o2)C(=O)N(C)C1=S | 103% (active) | 52.4 |
| CCOC(=O)c1c(C)n(C(C)C)c2ccc(OC)cc12 | -1.3% (inactive) |  |
| N#CC(C#N)=Cc1ccc(N2CCCC2)cc1 | 11.8% (inactive) |  |
| COc1cccc(CNC(=O)CCC(=O)N2C[C@H]3C[C@H](C2)c2cccc(=O)n2C3)c1OC | 1.4% (inactive) |  |
| CCc1ccc(N2C(=O)NC(=O)/C(=C\c3cccn3CCOc3ccc(C(C)C)cc3)C2=O)cc1 | 59.3% (inactive) | 1.8 |
| Cc1cc(C=C(C#N)C#N)ccc1N1CCCC1 | 40.1% (inactive) |  |
| CCc1ccc(N2C(=O)NC(=O)/C(=C/c3cccn3CCOc3ccc(C)cc3)C2=O)cc1 | 73.7% (inactive) | 6.1 |
| CN1CCN(c2ccc(/C=C3\C(=O)NC(=S)N(c4cccc(Br)c4)C3=O)o2)CC1 | 53.7% (active) |  |
| O=C(CNC(=O)c1ccc(Br)cc1)Nc1ccc(Br)cc1C(=O)c1ccccc1 | 1.3% (inactive) |  |
| CN1CCN(c2ccc(Cl)cc2N)CC1 | 0.1% (inactive) |  |
| Cc1ccc(N2C(=O)NC(=O)C(CCc3ccccn3)(Cc3cccc(Cl)c3Cl)C2=O)cc1 (stereo not drawn) | 0.2% (inactive) |  |

| Compound | inhibition (at 20 µM) | inhibition [1] [%] |
| --- | --- | --- |
| CCCCn1c(O)c(C(C)=NCCc2c[nH]c3ccccc23)c(=O)[nH]c1=O | 0.5% (inactive) |  |
| O=C1NC(=O)N(Cc2ccco2)C(=O)/C1=C\c1cccn1CCOc1ccc(Cl)cc1 | 93.3% (inactive) | 0.8 |
| O=C1NC(=O)N(c2ccccc2)C(=O)/C1=C\c1ccccc1[N+](=O)[O-] | 3.7% (inactive) |  |
| Cc1cccc(-n2c(O)c(/C=C/C=Nc3ccccc3)c(=O)[nH]c2=O)c1 | 147% (inactive) |  |
| COc1cc(OC)c(C=O)c(OC(=O)N(C)C)c1 | 0.7% (inactive) |  |
| Cc1cc(C)cc(N2C(=O)/C(=C\c3ccc(N4CCN(C)CC4)o3)C(=O)NC2=S)c1 | 149% (inactive) |  |
| COc1cc(C(=S)N2CCOCC2)cc(OC)c1OC(=O)Cc1ccccc1 | -1.3% (inactive) |  |
| CC(=O)NNC(=O)CN1C(=O)CN=C(c2ccccc2)c2cc(Br)ccc21 | 2.1% (inactive) |  |
| O=c1[nH]c(=S)n(-c2ccc(Br)cc2)c(O)c1C=Nc1ccc(N2CCOCC2)cc1 | 24.5% (inactive) |  |
| Cc1ccc(OCCn2cccc2/C=C2/C(=O)NC(=O)N(Cc3ccco3)C2=O)cc1 | 23.5% (inactive) |  |
| Cn1c(O)c(/C=C/C=Nc2ccccc2)c(=O)n(C)c1=S | 91.4% (active) | 60.5 |
| c1ccc(-c2[nH]c[n+](CC3CO3)c2-c2ccccc2)cc1 (stereo not drawn) | 12.3% (inactive) |  |
| Cc1cc(C)cc(-n2c(O)c(C=Nc3ccc(N4CCOCC4)cc3)c(=O)[nH]c2=S)c1 | 23.1% (inactive) |  |
| CCCC[N+]12CCC(CC1)C(=C(c1ccccc1)c1ccccc1)C2 | 1.1% (inactive) |  |
| CC(=O)c1cccc(OCC(O)CN2CC=C(c3ccccc3)CC2)c1 (stereo not drawn) | -1% (inactive) |  |
| Cc1cc(N2CCCC2)ccc1C=C(C#N)C#N | 80.3% (active) |  |
| CN(C)C(=O)Oc1ccc(Cl)c2cccnc12 | 3.9% (inactive) |  |
| O=c1[nH]c(=S)n(-c2ccc(Cl)cc2)c(O)c1C=Nc1ccc(N2CCOCC2)cc1 | 102% (active) | 80.1 |
| CN1C(=O)C(=Cc2ccc(N3CCOCC3)o2)C(=O)N(C)C1=O | 69.4% (active) | 81.3 |
| CN1C(=O)C(=Cc2ccc(N3CCOCC3)o2)C(=O)N(C)C1=S | 144% (inactive) |  |
